Rows were chosen to be rich in hits. Some 11% of all compounds tested hit in one or more screens of this group.
Lmaj promast: inhibitors of Leishmania major promastigote growth | inhibition, % at 10 µM | actives 9% (n = 200,000) | Leishmania major promastigotes, resazurin fluorescence viability | AID 1063; in the data active = inhibition above about 50%;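 also: promastigotes grown with compound for 44 hours at 28 °C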
Autophagy mod: autophagy modulation, high-content screen; calls only at 10 µM (by protocol); MEF GFP-LC3 puncta imaging; test concentration mostly 10 µM; actives 0.98% (n = 190,000);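 active = percentage of spot-positive cells more than 3 SD above its plate mean, without a fluorescence outlier flag or 80% toxicity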;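 also: spot-positive cell cutoff set from DMSO-treated cells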
Insulin prom inh: TRM-6 insulin promoter activity inhibition. TRM-6 cells (human fetal islet line), insulin promoter-eGFP reporter, imaging; reporter expression induced with tamoxifen. inhibition, % at 2 µM. actives 0.9% (n = 130,000). AID 1273;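 active = inhibition above the mean plus 3 SD, with well images judged a real hit on visual review, cut at about 60% in these data, passing the limit was not always enough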
WT yeast gro inh: growth inhibition of WT yeast, mitochondrial fusion screen | mitochondrial fusion phenotypic screen, WT strain | inhibition, % at 10 µM | actives 2.1% (n = 190,000) | AID 1362; in the data active = inhibition above about 58%; tested in S. cerevisiae
Insulin prom up: MIN6 insulin promoter up-regulation. MIN6 insulin promoter-GFP reporter, high-content imaging; stronger effect = higher value. z-score at 5 µM. actives 0.3% (n = 190,000). AID 1625;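 active = z-score above 3 at 5 µM with at least 500 cells counted in the well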
Numbers without * were called inactive; i = inactive; ? = inconclusive; · = no result given; + = active, no number.

SMILES | Lmaj promast | Autophagy mod | Insulin prom inh | WT yeast gro inh | Insulin prom up
COc1ccccc1NC(=O)Nc1ccccc1C(=O)NCCCN1CCOCC1 | · | · | · | · | 0.49
C/C(=N\NC(N)=O)c1ccccc1Cl | · | · | · | · | -0.3
Cc1ccc(NC2=C/C(=N\S(=O)(=O)c3cccs3)c3ccccc3C2=O)c(C)c1 | 101* | i | 22 | 96* | ?
Cn1c(=O)[nH]c(=O)c2c1nc(N1CCCC1)n2CCSc1nc2ccccc2[nH]1 | -4 | i | -15 | -18 | -0.43
O=S(=O)(/C=C/c1ccccc1)N1CCN(c2nc(-c3ccccc3)nc3ccccc23)CC1 | 65* | i | · | -11 | -0.54
Cc1nnc(SCC(=O)NC2CCS(=O)(=O)C2)n1Cc1ccccc1 (configuration not stated) | 4 | i | · | -7 | -0.01
Cc1ccccc1NC(=S)N/N=C1\CC(C)(C)Oc2ccc(O)cc21 | 84* | i | · | -6 | ·
CC1CC(C)CN(S(=O)(=O)N2CCC(C(=O)NCCC3=CCCCC3)CC2)C1 (configuration not stated) | 12 | i | -21 | -6 | 0.29
COc1cccc(CN(C)C(=O)CCc2nnc(-c3ccsc3)o2)c1 | -4 | i | 31 | -4 | 0.4
Cc1ccccc1-n1nc(C)c2cc(C(=O)NCc3cccnc3)sc21 | 69* | i | · | 16 | 0.54
Nc1ccc(N2CCN(c3ccc(Cl)c(Cl)c3)CC2)cc1 | 98* | + | 43 | 47 | -0.01
Cc1cccn2c(=O)c3cc(C#N)c(=NC(=O)c4ccncc4)n(CCCOC(C)C)c3nc12 | 61* | i | -50 | 1 | -1
N#C/C(=C\N1CCN(Cc2ccc3c(c2)OCO3)CC1)c1nc2ccccc2s1 | 7 | + | 36 | 16 | ·
CC(=O)NC(=O)NC1OC(=O)C(Cl)=C1Cl (configuration not stated) | 3 | i | · | -18 | 0.44
CC(C)C(=O)NNC(=O)CSc1nnnn1C(C)C | -10 | i | · | -5 | 0.13
Cc1cc(Br)cc(C)c1NC(=S)NC(=O)CC(C)C | -1 | i | 4 | 5 | ·
CCN1C(=O)CSc2ccc(C(=O)NCc3ccccc3OC)cc21 | -2 | i | -3 | -3 | 3.1*
O=C1c2cccc3cccc(c23)N1Cc1ccc(F)cc1 | -4 | i | -25 | 25 | ·
S=C(NCCc1ccccc1)Nc1ccccc1Cl | 68* | i | -33 | 16 | 0.14
c1ccc(COc2ccc(CNCc3cccnc3)cc2)cc1 | 99* | i | · | 44 | ·
O=c1cc(O)c2sc3nc(-c4ccccc4)cc(C(F)(F)F)c3c2[nH]1 | -6 | i | 34 | -3 | 1.2
Cc1c(NC(=O)c2cc(C3CC3)on2)c(=O)n(-c2ccccc2)n1C | 0 | + | · | 4 | -0.28
COC(=O)c1ccccc1NCCO | · | · | · | · | -0.04
CN1CCN(c2ccc(Cl)cc2NC(=O)c2cccc(S(=O)(=O)N(C)C)c2)CC1 | 99* | i | 13 | 9 | 0.47
O=C(NC12CC3CC(CC(C3)C1)C2)N1CCC(O)(c2ccc3c(c2)OCO3)CC1 | 10 | i | · | 3 | 0.58
SMILES | Lmaj promast | Autophagy mod | Insulin prom inh | WT yeast gro inh | Insulin prom up
CCN1CCN(c2cc(C)c3cc(NC(=S)NCCCN4CCc5ccccc5C4)ccc3n2)CC1 | 100* | i | -41 | -7 | -1.7
Cc1nnc(SCC(=O)Nc2sc3c(c2C(=O)c2ccccc2)CCCC3)s1 | 89* | i | -22 | 28 | -1.1
COc1ccc(NC(=O)CCCN(C)S(=O)(=O)c2ccc(C)cc2)cc1 | -6 | i | · | -7 | -0.28
CN(CC(O)CON=C1c2ccccc2-c2ccccc21)S(=O)(=O)c1ccc(Br)cc1 (configuration not stated) | 100* | i | · | 46 | -0.68
CCc1nnc(N/N=C/c2c(Cl)cccc2Cl)n1N | 50* | i | · | -17 | -0.18
N#C/C=C(/N)N1CCN(c2ccc(Cl)c(Cl)c2)CC1 | 70* | i | 3 | 27 | 1.5
CC(C)N1CCC(NC(=O)Nc2ccc3c(c2)OCO3)CC1 | -9 | i | · | -14 | -0.12
CCOC(=O)c1c(C)nc2ccc(Cl)cc2c1-c1ccccc1 | 51* | i | 35 | 64* | -0.9

High-throughput results deposited in PubChem BioAssay by several laboratories.
